Bioassay records as filed in PubChem.
This excerpt belongs to a sample that is enriched for hits.
Cruzain inh Det = cruzain (T. cruzi) inhibition with detergent; P25779; purified cruzain, Z-FR-AMC fluorescence, 0.01% Triton; Potency, µM, without a hit: max response, negative = inhibition, actives largely listed as inhibitors; 200,000 tested, 0.43% active; AID 1478;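 further: potency means the concentration at half of the fitted maximal effect; plate controls were neutral wells for no effect and buffer without enzyme for full effect; nearly all actives have a fitted effect of over 40% in size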
Target sequence (P25779 123-467 limits assumed): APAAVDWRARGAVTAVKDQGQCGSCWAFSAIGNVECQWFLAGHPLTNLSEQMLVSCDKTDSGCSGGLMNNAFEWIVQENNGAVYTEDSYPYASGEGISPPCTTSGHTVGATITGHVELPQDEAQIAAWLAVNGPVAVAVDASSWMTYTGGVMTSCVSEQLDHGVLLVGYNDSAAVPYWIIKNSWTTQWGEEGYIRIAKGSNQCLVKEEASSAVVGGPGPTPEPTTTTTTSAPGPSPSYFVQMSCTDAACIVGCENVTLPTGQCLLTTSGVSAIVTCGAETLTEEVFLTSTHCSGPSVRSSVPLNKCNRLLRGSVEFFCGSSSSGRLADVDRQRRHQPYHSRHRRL
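Detergent-containing run (0.01% Triton X-100) in acetate buffer pH 5.5 with 5 mM DTT: enzyme at 1.5 nM final, 15 min compound preincubation at room temperature, then 2 uM Z-FR-AMC substrate. Activity taken as 60 s fluorescence increase at 360/450 nm.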
NS1 inh = inhibitors of influenza NS1 protein function. Potency, µM (titrated, usually from 46.1 µM), without a hit: top-dose activity, positive = more growth. 270,000 tested, 0.4% active; calls by dose curve; further: potency means the concentration at half of the fitted maximal effect; actives are rising curves; nearly all actives have a fitted effect of over 50% in size
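Read-out: OD600 growth recovery of NS1-expressing budding yeast. Cells grown overnight at 30C in -URA glucose medium, washed, resuspended and diluted 1:100 in 2% galactose assay medium, pH 6.0. Same strain lacking NS1 served as positive control.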
Cruzain inh noDet = blocks cruzain activity in detergent-free assay; Potency, µM, without a hit: max response, negative = inhibition, usual class: inhibitors; purified cruzain, Z-FR-AMC fluorescence, no detergent; 200,000 tested, 2.3% active;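 further: potency means the concentration at half of the fitted maximal effect; plate controls were enzyme without inhibitor for no effect and buffer without enzyme for full effect; nearly all actives have a fitted effect of over 40% in size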
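Purified cruzain at 1.5 nM, pre-incubated 15 min with compound at room temperature in 100 mM sodium acetate pH 5.5, 5 mM DTT, 0.00005% Triton X-100. Reaction started with 2 uM Z-FR-AMC; AMC fluorescence increase over 60 s gives rate.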
Papain counter = counter-screen for cruzain inhibitors: papain inhibition; 410 tested, 41% active; shares compounds with Cruzain inh Det; Potency, µM, inactives show max response, negative = inhibition, actives largely listed as inhibitors; purified papain, Z-FR-AMC fluorescence cleavage; AID 2161;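 further: potency means the concentration at half of the fitted maximal effect; 0% = no-compound wells and -100% = no-enzyme wells; nearly all actives have a fitted effect of over 35% in size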
Target sequence (P00784 whole entry, looked up): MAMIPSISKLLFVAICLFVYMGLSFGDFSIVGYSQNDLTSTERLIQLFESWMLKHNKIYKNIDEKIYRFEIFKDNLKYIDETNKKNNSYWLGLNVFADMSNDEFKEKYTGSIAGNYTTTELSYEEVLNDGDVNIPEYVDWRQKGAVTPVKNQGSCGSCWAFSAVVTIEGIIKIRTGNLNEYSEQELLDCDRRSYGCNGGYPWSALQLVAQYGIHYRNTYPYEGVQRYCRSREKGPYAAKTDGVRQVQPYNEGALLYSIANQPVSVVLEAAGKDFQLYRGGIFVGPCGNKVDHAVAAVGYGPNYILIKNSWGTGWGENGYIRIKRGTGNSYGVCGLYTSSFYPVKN
Flu NS1 inh = influenza NS1 function inhibition validation. shares compounds with NS1 inh. influenza NS1 function cell assay, 15-point titration. activity change, negative = inhibition, % at 32.9 µM. 1,400 tested, under 10 active. AID 492980; calls by dose curve; further: 0% is about no effect
Flu PR8 replic = influenza virus titer reduction, NS1 project; shares compounds with NS1 inh; MDCK infected influenza A/PR/8/34, virus titer TCID50; active compounds read low; virus titer (log TCID50), log10 TCID50 at 5 µM; 95 tested, 30% active; AID 504647; call rule not given here
* marks the source's active call; other numbers are inactive results; [ ] = dose if it differs, or a comment. Unless noted, the call rests on the fitted dose curve; in most records, active means well fitted curve in the direction sought with a large enough effect; inconclusive means small, poorly fitted or top-dose-only effect, or another doubt; inactive means no such curve, though single readings can be large; an effect the other way counts as inactive or inconclusive.

`Cc1sc(NC(=O)/C=C/C(=O)O)c(C(N)=O)c1-c1ccc(C(C)(C)C)cc1` gave Cruzain inh Det -8.5%, NS1 inh -47.4% and Cruzain inh noDet -1.9%.
`O=C1/C(=C\c2ccc(O)c(O)c2)C(c2ccccc2)=NN1c1ccccc1` gave NS1 inh 13.2%.
`O=C1NC(=S)S/C1=C\c1cc2ccccc2nc1N1CCCCC1` gave NS1 inh -1.1%.
For CCOc1cc(-c2c(C#N)c(=O)[nH]c3c2c(C)nn3-c2ccc(F)cc2)ccc1O the results were Cruzain inh Det -10.6%, NS1 inh 7.94µM*, Cruzain inh noDet -4.1%, Flu NS1 inh 25.7 and Flu PR8 replic 4*.
O=C(CN1CCCCCC1=O)OCc1ncc(-c2ccccc2)o1 was read as Cruzain inh Det -5.6%, NS1 inh 0.447µM*, Cruzain inh noDet -0.6%, Flu NS1 inh -0.2 and Flu PR8 replic 8.5.
Screening COC(=O)Cn1c(CN2CCC(Cc3ccccc3)CC2)nc2c1c(=O)n(C)c(=O)n2C returned Cruzain inh Det 1.1%, NS1 inh inconclusive, Cruzain inh noDet 6.5% and Flu NS1 inh -34.2.
Screening CCC1=C2CC[C@H]3C(=O)NC(=O)[C@H]3[C@H]2[C@@]2(C)C(=NCC3CC3)OC(=O)N2C1=O returned Cruzain inh Det 3.3% and Cruzain inh noDet -6.4%.
`O=C(NC1CC1)c1nc(Cn2cc([N+](=O)[O-])cn2)no1` gave NS1 inh 3.4%.
For O=C(Cn1c(O)c(/C=C2\C=Nc3ccccc32)sc1=O)N1CCOCC1 the results were NS1 inh -0.7%.
Screening O=C(NCCCc1nc2ccccc2n1CCOc1ccccc1)C1CCCCC1 returned Papain counter 0.4%.
Screening Cc1ccc(C(=O)CSc2nnc(CNc3nc(-c4ccccc4)cs3)n2C)cc1 returned Cruzain inh Det -3.2%, NS1 inh 3.16µM*, Cruzain inh noDet inconclusive and Flu NS1 inh -16.0.
Screening CCCC(=O)C1=C(O)C(C(=O)OC)C(C)(C)CC1=NCCc1ccccc1 (stereo unspecified) returned NS1 inh -5.2%.
For Cn1c(=O)c2c(n(Cc3ccccc3)c1=O)NC(=O)C2CC(=O)NCc1cccc(Cl)c1 (stereo unspecified) the results were Cruzain inh Det -1.8%, NS1 inh 14.1µM*, Cruzain inh noDet -7.0% and Flu NS1 inh 3.4.
For O=C(Nc1ccc(O)c(-c2nc3ccccc3o2)c1)C1(c2ccc([N+](=O)[O-])cc2)CCCC1 the results were Cruzain inh Det -3.3%, NS1 inh 8.91µM*, Cruzain inh noDet 3.98µM*, Papain counter 12.6% and Flu NS1 inh -17.0.
For O=C(Nc1nnc(-c2ccccc2)o1)NC1CCCCC1 the results were Cruzain inh Det -2.5%, NS1 inh -14.0% and Cruzain inh noDet -0.2%.
For Cc1cccc(NC(=O)CSc2nnc(N)s2)c1 the results were Cruzain inh Det -1.6% and Cruzain inh noDet 12.6%.
Screening O=C(Nc1ccccc1)Nc1nnc(SCc2ccc(Cl)cc2)s1 returned Cruzain inh Det -1.1%, NS1 inh 7.8% and Cruzain inh noDet inconclusive.
Screening Cc1ccc(S(=O)(=O)N2CCN(C(=O)CN3C(=O)NC4(CCOc5ccccc54)C3=O)CC2)cc1 (stereo unspecified) returned Cruzain inh Det -0.1%, NS1 inh 1.6% and Cruzain inh noDet inconclusive.
Screening Cc1cc(=O)[nH]c(N/N=C/c2c(O)n(-c3ccccc3)c(=O)c3ccccc23)n1 returned Cruzain inh Det -1.3%, NS1 inh 10µM*, Cruzain inh noDet 1.9% and Flu NS1 inh -1.9.
Cc1cc([N+](=O)[O-])nn1CC(=O)NNC(=S)Nc1ccc(Cl)cc1 was read as Cruzain inh Det 6.4%, NS1 inh 6.7% and Cruzain inh noDet 6.8%.
For COC(=O)c1sc2ccccc2c1NC(=O)c1cccs1 the results were Cruzain inh Det -5.5%, NS1 inh -14.4% and Cruzain inh noDet 2.4%.
Screening Cc1ccc(C(=O)C(OC(=O)CN2C(=O)c3ccccc3C2=O)c2ccccc2)cc1 (stereo unspecified) returned Cruzain inh Det 2.9%, NS1 inh inconclusive and Cruzain inh noDet inconclusive.
For COc1ccc(NC(=S)Nc2cccc(S(=O)(=O)N3CCCCC3)c2)cc1 the results were Cruzain inh Det -17.2%, NS1 inh 12.6µM*, Cruzain inh noDet inconclusive and Flu NS1 inh 2.1.
Screening COCCN=C1Sc2nc3ccc(C)cc3cc2CN1Cc1ccco1 returned Cruzain inh Det -1.5%, NS1 inh -14.6% and Cruzain inh noDet 0.4%.
Screening O=C(NCc1ccc(C(F)(F)F)cc1)C12CN(Cc3ccccc3)CC1C(c1cccc([N+](=O)[O-])c1)=NO2 (stereo unspecified) returned Cruzain inh Det 0.9%, NS1 inh 12.6µM*, Cruzain inh noDet inconclusive and Flu NS1 inh 7.6.
Screening COC(CNC(=O)c1ccc(Cn2c(=S)[nH]c3cc4c(cc3c2=O)OCO4)cc1)OC returned Cruzain inh Det 0.3%, NS1 inh 6.31µM*, Cruzain inh noDet 19.8% and Flu NS1 inh 16.0.
CCOC(=O)c1cnn2c(N)c(C#N)nnc12 was read as Cruzain inh Det 1.6%, NS1 inh 5.01µM*, Cruzain inh noDet 4.3% and Flu NS1 inh -14.8.
For Cc1ccc(-c2nc(CS(=O)(=O)CC(=O)NC3CCCCC3C)c(C)o2)cc1 (stereo unspecified) the results were Cruzain inh Det 2.0%, NS1 inh 3.16µM*, Cruzain inh noDet 2.0% and Flu NS1 inh -26.2.
For O=C(OCc1nnc(-c2ccccc2)o1)c1ccccc1 the results were NS1 inh -5.7%.
For O=c1cc(O)n(-c2ccccc2F)c(=S)[nH]1 the results were Cruzain inh Det 1.4%, NS1 inh 3.16µM*, Cruzain inh noDet -2.6% and Flu NS1 inh 21.3.
O=C(Nc1ccccc1Oc1ccccc1)c1ccc(Br)o1 was read as Cruzain inh Det -7.6%, NS1 inh inconclusive, Cruzain inh noDet 0.8% and Flu NS1 inh inconclusive.
`O=C(NCCc1nc2ccccc2n1CCOc1ccc2ccccc2c1)C1CCCCC1` gave Papain counter -4.7%.
`Cc1cccc(CSc2nc3c([nH]c4ccccc43)c(=O)n2C)c1` gave Cruzain inh Det -0.4% and Cruzain inh noDet -14.7%.
Screening C[C@@H](C(=O)Nc1ccc2ccccc2c1)[C@@H]1C[C@@]1(C)[C@@H](NC(=O)c1ccccc1)c1ccccc1 returned Cruzain inh Det -1.6%, NS1 inh 12.6µM*, Cruzain inh noDet inconclusive, Flu NS1 inh 14.8 and Flu PR8 replic 8.66.
Screening CN(C)c1ccc(C(=O)OCC(=O)N2CCOCC2)cc1 returned NS1 inh inconclusive and Flu NS1 inh 3.3.
`COc1cccc(N2CCN(c3ccc4nnc(CCC(=O)Nc5cc(C)ccn5)n4n3)CC2)c1` gave NS1 inh 4.5%.
